In PubChem BioAssay (NCI) one finds growth data, which are given here for eleven compounds.

Common to all, as to experiment: NCI-60 one-dose screen, 48 h (100 = growth as untreated, 0 = no growth, -100 = all killed)
In one experiment the test system is NCI-H226 lung. The note with it: 10 µM unless noted.
A further experiment deals with NCI-H322M lung. As to conditions: 10 µM unless noted.
For the next experiment, the system named is HOP-62 NSCLC. The note with it: 10 µM unless noted.
A further experiment concerns K-562 leukemia. The note with it: 10 µM unless noted.
In another experiment the test system is SF-295 CNS. The note with it: 10 µM unless noted.
In another experiment the test system is HCT-15 colon. The note with it: 10 µM.
Another experiment deals with SNB-19 CNS. The note with it: 10 µM unless noted.
Another experiment concerns SK-MEL-5 melanoma. As to conditions: 10 µM unless noted.
In the next experiment the test system is LOX IMVI melanoma. The note with it: 10 µM unless noted.
The test system of the next experiment is TK-10 renal. The note with it: 10 µM unless noted.
In a further experiment the test system is MOLT-4 leukemia. The note with it: 10 µM.
The next experiment deals with SR leukemia. The note with it: 10 µM.
The test system of another experiment is RPMI-8226 leukemia. The note with it: 10 µM unless noted.
A further experiment has as its system IGROV1 ovarian. The note with it: 10 µM.
The test system of a further experiment is HCC-2998 colon. The note with it: 10 µM unless noted.
For a further experiment, the system named is NCI-H522 lung. As to conditions: 10 µM unless noted.
Another experiment relates to EKVX NSCLC. As to conditions: 10 µM unless noted.
A further experiment has as its system CCRF-CEM leukemia. The note with it: 10 µM unless noted.
For a further experiment, the system named is HOP-92 NSCLC. As to conditions: 10 µM unless noted.

Structures are written as SMILES. About 83,000 compounds went through this panel and 20% of them were active in at least one assay; those are over-represented in the sample as a whole.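 Testing used 96-well plates and a 48-hour single-concentration exposure. Example: -40 means 40% of the starting cells died.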 A number with no mark means an inactive call. The source made the active and inactive calls. The calls were made as follows: active = growth percent below 10; inactive = the rest.

Turning to `O=C(O)CC(Br)C(=O)CBr` (stereo not drawn), the growth was 91.9% in the experiment on NCI-H226 lung; 100% in the experiment on NCI-H322M lung; 105% in the experiment with HOP-62 NSCLC; 105% in the experiment with K-562 leukemia; 98.2% in the experiment on SF-295 CNS; 93.5% in the experiment with HCT-15 colon. Besides, the growth in the experiment on SNB-19 CNS was 104%; in the experiment on SK-MEL-5 melanoma, 106%; in the experiment on LOX IMVI melanoma, 86.6%; in the experiment with TK-10 renal, 98.9%; in the experiment with MOLT-4 leukemia, 103%; with SR leukemia, 113%. For the same compound, the growth in the experiment with RPMI-8226 leukemia is 103%; in the experiment on IGROV1 ovarian it was 109%; in the experiment with HCC-2998 colon, 116%.

Take `CC(=O)O[C@H]1CC[C@H]2[C@@H]3CC[C@H]4CC=C(C)C[C@]4(C)[C@H]3CC[C@]12C`: the growth with NCI-H226 lung was 103%; with NCI-H322M lung it was 104%; with HOP-62 NSCLC it was 98.9%; in the experiment on NCI-H522 lung, 92.4%; with SF-295 CNS, 103%; in the experiment with HCT-15 colon, 98.6%. Also, the growth in the experiment with SNB-19 CNS was 101%; in the experiment with LOX IMVI melanoma it was 102%; in the experiment with EKVX NSCLC, 116%; in the experiment with TK-10 renal, 108%; in the experiment on CCRF-CEM leukemia, 108%; in the experiment with MOLT-4 leukemia, 94%. Also, the values for the growth in the experiment with RPMI-8226 leukemia, in the experiment on IGROV1 ovarian and in the experiment with HCC-2998 colon were 109%, 107% and 111%, respectively.

For the compound `O=S(=O)(Cl)c1ccccc1` (tested in a mixture with another compound), the growth in the experiment on NCI-H226 lung was 97.3%; with NCI-H322M lung it was 102%; in the experiment with HOP-62 NSCLC it was 92.9%; with NCI-H522 lung, 89.1%; with HCT-15 colon, 101%; in the experiment with SK-MEL-5 melanoma, 99.2%. Further, the growth was 105% with TK-10 renal; 114% in the experiment on CCRF-CEM leukemia; 93% with MOLT-4 leukemia; 104% in the experiment with SR leukemia; 96.6% with RPMI-8226 leukemia; 109% with IGROV1 ovarian. In addition, the growth in the experiment with HCC-2998 colon is 100%.

For `C[C@@H]1O[C@@H](O[C@H]2CC[C@@]3(C)[C@H](CCC4[C@@H]3C(O)C[C@]3(C)[C@@H](c5ccc(=O)oc5)CC[C@]43O)C2)[C@H](O)[C@H](O)[C@H]1O` (stereo partly drawn), the growth with NCI-H226 lung is -84.2% (active); in the experiment on NCI-H322M lung it was -73.9% (active); in the experiment on HOP-62 NSCLC it was -100% (active); in the experiment on NCI-H522 lung, -87% (active); with SF-295 CNS, -71.5% (active); in the experiment on HCT-15 colon, -74.5% (active). The growth in the experiment on SNB-19 CNS is -91.1% (active); in the experiment with SK-MEL-5 melanoma, -99.6% (active); with LOX IMVI melanoma, -55.8% (active); in the experiment with EKVX NSCLC, -58.3% (active); in the experiment on TK-10 renal, -97% (active); in the experiment on IGROV1 ovarian it was -62.9% (active). For the same compound, in the experiment with HCC-2998 colon, the growth is -73.6% (active).

`OB([O][Hg][c]1ccccc1)[O][Hg][c]1ccccc1`: the growth with NCI-H226 lung is 54.9%; with NCI-H322M lung it was -22.4% (active); in the experiment with HOP-62 NSCLC, -90.3% (active); in the experiment on K-562 leukemia, -32.5% (active); with SF-295 CNS, -32.1% (active); in the experiment on HCT-15 colon, -70.3% (active). The growth with SNB-19 CNS was 5.87% (active); in the experiment with LOX IMVI melanoma, -29.2% (active); in the experiment on TK-10 renal, -94.5% (active); in the experiment with MOLT-4 leukemia, -38.8% (active); in the experiment on SR leukemia it was -15.2% (active); with RPMI-8226 leukemia it was -44.4% (active). Moreover, the growth is -54.3% (active) with IGROV1 ovarian and -45.5% (active) with HCC-2998 colon.

With `CN1C(=O)NC(=O)C(N=Nc2ccc(Cl)cc2)C1=O` (stereo not drawn), the growth in the experiment with NCI-H226 lung is 105%; in the experiment with NCI-H322M lung, 102%; with HOP-62 NSCLC, 123%; with K-562 leukemia it was 54.7%; in the experiment on HCT-15 colon it was 88%; in the experiment on SNB-19 CNS it was 106%. In addition, the growth was 96% with SK-MEL-5 melanoma; 102% with LOX IMVI melanoma; 96.3% with EKVX NSCLC; 101% in the experiment with TK-10 renal; 106% in the experiment with CCRF-CEM leukemia; 96% in the experiment on MOLT-4 leukemia. Further, the growth in the experiment with SR leukemia is 100%; in the experiment with RPMI-8226 leukemia, 96.1%; in the experiment with IGROV1 ovarian it was 129%; with HCC-2998 colon, 90.6%.

Turning to `CCOC(=O)c1cnc(SCc2ccc(Cl)c(Cl)c2)nc1N1CC1`, the growth was 75.6% in the experiment on NCI-H226 lung; 69.7% with NCI-H322M lung; 64.9% with HOP-62 NSCLC; 21.4% in the experiment on K-562 leukemia; 39.1% in the experiment with SF-295 CNS; 33.7% in the experiment on HCT-15 colon. The growth in the experiment on SNB-19 CNS was 62.9%; in the experiment on SK-MEL-5 melanoma it was 72.6%; in the experiment with LOX IMVI melanoma, 23.7%; in the experiment on EKVX NSCLC it was 69.7%; in the experiment with CCRF-CEM leukemia it was 38%; in the experiment on MOLT-4 leukemia, 24.5%. Further, the growth in the experiment with RPMI-8226 leukemia is 59.7%; in the experiment with HCC-2998 colon, 51.9%.

With `Cc1ccc(C[As+](c2ccccc2)(c2ccccc2)c2ccccc2)cc1`, the growth in the experiment on NCI-H226 lung was 8.52% (active); with NCI-H322M lung, 18.6%; with HOP-62 NSCLC, 9.44% (active); in the experiment on K-562 leukemia, 9.47% (active); in the experiment with SF-295 CNS it was -15.6% (active); in the experiment with HCT-15 colon, 75.9%. Further, the growth with LOX IMVI melanoma is -26.6% (active); in the experiment with CCRF-CEM leukemia, 16.3%; in the experiment with MOLT-4 leukemia, 14%; in the experiment with RPMI-8226 leukemia, -8.65% (active); in the experiment with IGROV1 ovarian, 9.49% (active); with HCC-2998 colon, 16.2%.

As to `N#CC1=C(N)Oc2cc3c(cc2C1c1cccs1)OCO3` (stereo not drawn), the growth in the experiment on NCI-H226 lung was 47.6%; in the experiment with NCI-H322M lung, 40.5%; with HOP-62 NSCLC, 26.3%; with NCI-H522 lung it was -26% (active); in the experiment on SF-295 CNS it was 4.03% (active); with HCT-15 colon, 35.5%. Besides, the growth in the experiment with SK-MEL-5 melanoma is 16.2%; in the experiment on LOX IMVI melanoma, 37.2%; with EKVX NSCLC, 53.7%; with TK-10 renal it was 56.1%; with CCRF-CEM leukemia it was 21.4%; in the experiment on MOLT-4 leukemia it was 29.9%. Further, the growth in the experiment with SR leukemia is 16.2%; in the experiment on RPMI-8226 leukemia, 24.9%; in the experiment on IGROV1 ovarian it was 35.3%; in the experiment on HCC-2998 colon, 39.5%.

With `CC12CCC(=O)C=C1C(O)CC1C2CCC2(C)C(O)CCC12` (stereo not drawn), the growth is 94.7% with NCI-H226 lung; 98% with NCI-H322M lung; 103% with HOP-92 NSCLC; 106% in the experiment with NCI-H522 lung; 105% in the experiment with K-562 leukemia; 105% with SF-295 CNS. The growth was 101% with SNB-19 CNS; 98.6% in the experiment with SK-MEL-5 melanoma; 97.2% with LOX IMVI melanoma; 107% in the experiment with EKVX NSCLC; 104% in the experiment on TK-10 renal; 103% in the experiment with CCRF-CEM leukemia. The growth with MOLT-4 leukemia is 96.5%; in the experiment with SR leukemia it was 106%; with RPMI-8226 leukemia, 108%; with IGROV1 ovarian it was 106%; with HCC-2998 colon it was 101%.

With `Cc1cc(N(CCCl)CCCl)ccc1C=Nc1ccc2ccccc2c1`, the growth in the experiment on NCI-H226 lung is -49.7% (active); with NCI-H322M lung it was 103%; in the experiment with HOP-62 NSCLC, 42.7%; in the experiment with K-562 leukemia it was 80.7%; with SNB-19 CNS it was 84.7%; in the experiment with SK-MEL-5 melanoma, 74.6%. Besides, the growth with LOX IMVI melanoma is 82.8%; in the experiment with TK-10 renal, 73%; in the experiment on CCRF-CEM leukemia it was 55.3%; in the experiment on MOLT-4 leukemia it was 43.7%; in the experiment on SR leukemia, 46.2%; with RPMI-8226 leukemia, 78.8%. Also, in the experiment on IGROV1 ovarian, the growth is 63%.
